# Most compounds without a hit are left out; they make up all but 6.5% or so of the library.
# TGFb inhibitor – qHTS for Inhibitors of TGF-b; 1.2% of 410,000 active; AID 588855, 2011; Potency, µM (series often up to 46.1 µM), without a hit: top-dose activity, negative = inhibition, usual class: inhibitors; HepG2 CAGA-GFP TGF-b/SMAD3 reporter, GFP fluorescence, 18 h; TGF-beta stimulated, 500 pg/mL final; further: potency means the concentration at half of the fitted maximal effect; on the % scale 0 is the no-effect control and ±100 the full control effect; nearly all actives have a fitted effect of over 65% in size
#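 Read-out: total well GFP (ex488/em500-530) summed from mean per-cell fluorescence. Cells: HEPG2 CAGA-GFP, 1% FBS DMEM, 18 h at 37 degrees C with 500 pg/mL final TGF-beta. Unstimulated wells served as the full-inhibition control; stimulated DMSO wells = 0%.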
# Giardia killer – Small Molecules that selectively kill Giardia lamblia: qHTS; Giardia lamblia trophozoite viability; AID 540267, 2011; activity change, % at 7.66 µM, hits read low; 0.15% of 340,000 active; in the data active means activity change below about -80%; inconclusive means between about -30% and that limit;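 further: parasites exposed to compound for two days anaerobically before the ATP read; on the % scale 0 is the no-effect control and ±100 the full control effect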
#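 Trophozoites 100 cells/well + cpd; 48 hrs, 37 deg C, anaerobic. ATPLite 1-Step added, 15-30 min RT, luminescence read (ATP-based viability).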
# HT1080-NT tox – qHTS for induction of synthetic lethality in tumor cells producing 2HG: qHTS for the HT-1080-NT fibrosarcoma cell line. 1.6% of 360,000 active. HT-1080-NT fibrosarcoma viability, CellTiter-Glo ATP luminescence, 48 h. Potency, µM (titrated, usually from 46.1 µM), for the others: at the top dose activity, negative = less viability, usual class: cytotoxic;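 further: NT is the 2HG producing partner of a matched IDH1 knockdown line; potency means the concentration at half of the fitted maximal effect; 0% = DMSO-treated cells and -100% = media-only wells without cells; nearly all actives have a fitted effect of over 55% in size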
#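 HT-1080-NT; 750 cells/well; 5% FBS RPMI; 48 h compound, 37 degrees C; CellTiter-Glo luminescence; curve fitting and curve-class assignment.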
# HepG2 viability – qHTS for Inhibitors of TGF-b: Cytotox Counterscreen | AID 588856, 2011 | 0.76% of 410,000 active | HepG2 CAGA-GFP viability, ATP luminescence, 18 h | Potency, µM (top dose mostly 46.1 µM), for the others: top-dose activity change, negative = cytotoxicity, actives largely listed as cytotoxic; further: potency means the concentration at half of the fitted maximal effect
#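 CellTiter-Glo luminescence gave cytotoxicity after 18 hours at 37 degrees C. The cells were HepG2 CAGA-GFP in 1% FBS DMEM, stimulated with 500 pg/mL TGF-beta after compound addition. %Activity was normalised to no-cell wells (complete cell-killing) and DMSO (no toxicity), and curves were fitted and classified.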
# HT1080 IDH1KD tx – qHTS for induction of synthetic lethality in tumor cells producing 2HG: qHTS for the HT-1080-IDH1KD cell line; Potency, µM (doses to about 46.1 µM), inactives show at the highest dose activity, negative = toxicity, hits mostly cytotoxic; 2% of 360,000 active; HT-1080 IDH1 knockdown viability, ATP luminescence, 48 h;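 further: potency means the concentration at half of the fitted maximal effect; 0% = DMSO wells and -100% = cell-free medium wells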
#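 In this qHTS, HT-1080 cells depleted of IDH1 are exposed for 48 h at 37 °C to compound titrations. Toxicity is scored from CellTiter-Glo luminescence, with DMSO as full viability and medium alone as none.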
# IL1B secr inh – qHTS for Inhibitors of Inflammasome Signaling: IL-1-beta AlphaLISA Primary Screen. THP-1 LPS/ATP IL-1B secretion, AlphaLISA, 16 h; active compounds read low. activity change, % at 57.5 µM. 4.7% of 360,000 active. AID 743279, 2014; in the data active means activity change below about -50%; inconclusive means mostly about -30% to -49%; further: on the % scale 0 is the no-effect control and ±100 the full control effect
#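 Secreted IL-1B measured by AlphaLISA bead assay after 16 h compound exposure of THP-1 cells; compounds (final up to 57.5 uM) added 1 h before LPS (250 ng/mL) and ATP (1.25 mM) stimulation; lower signal means less secretion.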
# Starred values were filed as active, the others as inactive; ? = inconclusive; nt = no result shown. Unless noted, the call rests on the fitted dose curve; in most records, active means well fitted curve in the direction sought with a large enough effect; inconclusive means small, poorly fitted or top-dose-only effect, or another doubt; inactive means no such curve, though single readings can be large; an effect the other way counts as inactive or inconclusive.
SMILES,TGFb inhibitor,Giardia killer,HT1080-NT tox,HepG2 viability,HT1080 IDH1KD tx,IL1B secr inh
COc1ccccc1-c1noc(CCCC(=O)Nc2cccc(C(F)(F)F)c2)n1,12.6µM*,nt,nt,-15.2%,nt,nt
CCOc1ccc(C(=O)NCCn2cc(SCC(=O)Nc3ccccc3)c3ccccc32)cc1,10µM*,nt,nt,-14.2%,nt,nt
CCn1c(=O)c(=O)n(CC)c2cc(N3CCCCC3)c(NC(=O)c3ccccc3OC)cc21,-8.0%,nt,nt,2.1%,nt,nt
CCCn1c(SCC(=O)N(C)C2CCS(=O)(=O)C2)nc2sc3c(c2c1=O)CCC3 (configuration not stated),-28.6%,6.5,-4.9%,-30.2%,-22.2%,-8.4
C#CCOCCOCCOCCNc1nc(N2CCN(C(=O)C([C@@H](C)O)n3cc([C@@H](N)CCCCN)nn3)CC2)nc(N2CCN(C(=O)[C@H](CC(N)=O)n3cc(C(N)[C@@H](C)CC)nn3)CC2)n1 (some centres not stated),-0.5%,20.5,12.4%,-15.2%,10.1%,18.0
COc1ccc(OC)c(NC(=O)Nc2nc(C(N)CCc3ccccc3)cs2)c1 (configuration not stated),?,nt,?,15.8µM*,20.6µM*,nt
O=C(CCC(=O)NNC(=O)COc1ccc(Br)cc1)NCc1ccccc1,0.5%,7.6,-11.0%,-4.2%,-19.6%,-2.3
CCOc1ccc(C2C([N+](=O)[O-])=C(C)N(C)C(=O)N2C)cc1OC (configuration not stated),5.7%,-26.9,-4.5%,-0.4%,-2.2%,-25.5
COC(=O)c1cccc2c1C(=O)c1cc([N+](=O)[O-])ccc1-2,-1.7%,nt,3.2%,-17.3%,10.1%,-14.1
O=c1[nH][nH]c2c1[C@H](CCc1cccc(Cl)c1)O[C@H](C1CCCC1)C2,nt,nt,?,nt,7.31µM*,-19.9
CN1C(=S)N(c2cccnc2)C(=O)/C1=C\c1ccc(C(C)(C)C)cc1,22.4µM*,37.8,?,-57.6%,?,-6.6
N#CC(C#N)=C1C=CC=CN1/C(=C\c1ccco1)C(=O)c1ccc(Br)cc1,3.16µM*,17.5,-4.1%,12.6µM*,-12.0%,-105.6*
COc1ccccc1C(=O)NNC(=O)CN1C(=O)c2ccccc2C1=O,-0.5%,-4.0,4.4%,-2.7%,12.0%,5.5
CC[n+]1c(/C=C/N(C)c2ccccc2)n(-c2ccccc2)c2ccc(-c3nc4ccccc4s3)cc21,5.62µM*,-3.6,?,-98.8%,5.8µM*,-101.5*
COc1cc(/C=C/C(=O)c2ccc(O)cc2)ccc1OCC#N,?,-11.2,24.3%,-94.5%,15.8%,?
COc1ccc(-c2coc3c(C(=O)NCc4cccs4)cccc23)c(C)c1,?,nt,?,-15.8%,?,-52.6*
CCOc1ccccc1-c1cc(C(=O)N/N=C/c2ccc3c(c2)OCO3)c2ccccc2n1,-3.1%,-12.3,-7.4%,4.3%,-20.6%,7.7
COc1cc(-c2cc3nc(NCCc4ccncc4)ccn3n2)cc(OC)c1OC,34.4%,nt,-1.6%,-4.0%,-21.5%,-58.0*
O=C(c1ccccc1)N1CCN(Cc2c[nH]c3ccccc23)CC1,1.9%,36.1,3.0%,-22.1%,-0.6%,-83.4*
Cc1cccc2c1NC(=O)C2(c1ccc(O)cc1)c1ccc(O)cc1,14.4%,-22.3,0.0082µM*,-1.2%,0.0082µM*,?
Cn1c(=O)cc(OCC(=O)NCCC2=CCCCC2)c2ccccc21,0.9%,24.2,?,-7.0%,12.8%,-11.0
CC(=O)Nc1nccc(-c2cc(-c3ccccc3)no2)n1,6.4%,-5.6,8.9%,0.5%,-0.5%,3.4
Cc1ccc2c(C)c(C(=O)N3CCN(c4cnccn4)CC3)oc2c1C,26.7%,8.2,1.9%,28.3%,-8.3%,-62.9*
COc1ccc(C=C2C=C(C(C)(C)C)C(=O)C(C(C)(C)C)=C2)cc1OC,?,-14.3,11.6µM*,-49.0%,18.4µM*,-95.6*
COc1ccc(/C=N/NC(=O)c2[nH]c3ccc(Br)cc3c2-c2ccccc2)cc1,?,-22.2,0.0366µM*,-34.5%,0.0052µM*,78.1
SMILES,TGFb inhibitor,Giardia killer,HT1080-NT tox,HepG2 viability,HT1080 IDH1KD tx,IL1B secr inh
CC1(C)Cc2c(c(N3CCOCC3)nc3sc4c(NCCN)ncnc4c23)CO1,-11.0%,3.1,?,-10.8%,?,0.0
N#C/C=C/C(=C\Nc1ccc(Cl)cc1)S(=O)(=O)c1ccccc1,3.6%,-19.5,?,3.0%,-0.3%,?
Cc1cccc(NC(=S)N=Nc2c(O)[nH]c3ccccc23)c1,?,-9.6,?,-28.4%,?,14.8
O=C(C[n+]1ccncc1Cl)c1ccc(F)cc1,?,nt,nt,-27.7%,nt,nt
COc1ccc(NC(=O)Nc2cc(NC(=O)Nc3ccc(OC)cc3)c(C)nc2C)cc1,-11.5%,9.0,15.3%,-0.6%,18.4%,20.9
N#C/C(=C/c1cccc(O)c1)C(=O)NCc1ccc(Cl)cc1,?,15.0,?,-64.1%,?,-102.6*
CC1(C)Cc2c(sc3nc(-c4ccccc4)n(N)c(=O)c23)CO1,-15.5%,25.2,-14.3%,-27.8%,-18.0%,-75.7*
COc1ccc(C(NC(=O)C2CCN(CCOc3ccc(F)cc3)CC2)c2cccs2)cc1 (configuration not stated),-1.3%,nt,?,-40.3%,?,nt
COc1cc(C2CC(=O)Oc3c(C(CCN4CCCC(C)C4)c4ccc(N(C)C)cc4)c(OC)cc(OC)c32)cc(OC)c1OC (configuration not stated),-10.2%,0.1,-5.7%,-4.9%,-0.6%,?

# Screening results deposited in PubChem BioAssay by National Center for Advancing Translational Sciences (NCATS).
